Screening data deposited in PubChem by National Center for Advancing Translational Sciences (NCATS).
Pf growth 96h: Primary qHTS for delayed death inhibitors of the malarial parasite plastid, 96 hour incubation. AID 504834, 2011. P. falciparum luciferase reporter growth, 96 h. 320,000 tested, 6.9% active. Potency, µM (titrated, usually from 28.7 µM), inactives show at the highest dose activity change, negative = inhibition, hits mostly inhibitors
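Two-generation exposure (96 h) targets delayed-death phenotype. Reporter parasites carrying integrated firefly luciferase, in red cells at 2% hematocrit and 0.05% parasitemia final, kept at 37 C, 5% CO2; luminescence loss indicates inhibition.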
AmpC inh no detg: qHTS Inhibitors of AmpC Beta-Lactamase (assay without detergent). P00811. AmpC nitrocefin hydrolysis, absorbance 480 nm, 0.0001% Triton. Potency, µM (titrated, usually from 57.1 µM), for inactives: top-dose activity change, negative = inhibition, most hits filed as inhibitors. 330,000 tested, 0.52% active;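 also: plate controls were no compound for no effect and no enzyme for full effect; nearly all actives have a fitted effect of over 20% in size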
Target sequence (P00811 whole entry, looked up): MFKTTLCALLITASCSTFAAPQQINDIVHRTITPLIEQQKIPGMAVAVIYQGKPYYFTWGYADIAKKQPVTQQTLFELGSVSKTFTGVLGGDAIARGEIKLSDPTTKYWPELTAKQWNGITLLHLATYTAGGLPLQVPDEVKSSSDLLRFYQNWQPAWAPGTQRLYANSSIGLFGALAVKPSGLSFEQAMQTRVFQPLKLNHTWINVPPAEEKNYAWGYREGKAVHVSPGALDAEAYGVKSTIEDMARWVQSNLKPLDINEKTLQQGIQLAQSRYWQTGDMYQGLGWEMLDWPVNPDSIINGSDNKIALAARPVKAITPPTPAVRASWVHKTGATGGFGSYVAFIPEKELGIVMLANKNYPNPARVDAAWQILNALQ
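20 mM phosphate pH 7.0 + 0.01% (detergent screen) or 0.0001% Triton X-100; 5.3 nM AmpC reagent; cpd preinc 15 min RT; nitrocefin (800 uM stock) to start; A480 q20 s × 4 min; Activity was normalised to no-enzyme and no-compound control wells.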
HCV inh: qHTS Assay for Inhibitors of Hepatitis C Virus (HCV); Huh7.5.1 HCVcc-Cre infection, luciferase reporter, 44 h; AID 651820, 2012; Potency, µM (top dose mostly 41.8 µM), for the others: at the top dose activity change, negative = inhibition, hits mostly inhibitors; 340,000 tested, 3.4% active
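Compounds are dispensed onto cells plated 4 h earlier at 1,000 per well, with HCVcc-Cre virus (about 0.5 moi) added next. Following 44 h of culture, luminescent signal is measured for 15 sec after 15 min with substrate at room temperature.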
Pf growth 48h: Primary qHTS for delayed death inhibitors of the malarial parasite plastid, 48 hour incubation; P. falciparum luciferase growth in erythrocytes, 48 h; Potency, µM (series often up to 28.7 µM), for inactives: at the highest dose activity change, negative = inhibition, actives largely listed as inhibitors; 310,000 tested, 5.9% active
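Luciferase-expressing parasites in RBCs, 2% Hct / 0.1% parasitemia final; RPMI 1640 + 0.5% Albumax; 37 C, 5% CO2, one generation; luminescence read-out, lower signal = inhibition.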
AmpC inh detg: qHTS Inhibitors of AmpC Beta-Lactamase (assay with detergent) | P00811 | AmpC hydrolysis of nitrocefin, absorbance 480 nm, 0.01% Triton | Potency, µM (top dose mostly 114 µM), for the others: at the top dose activity change, negative = inhibition, hits mostly inhibitors | 370,000 tested, 0.041% active | AID 485294, 2010;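 also: 0% = no-compound wells and -100% = no-enzyme wells; nearly all actives have a fitted effect of over 25% in size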
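AmpC (5.3 nM in the dispensed reagent) in 20 mM phosphate pH 7.0 with 0.01% (detergent screen) or 0.0001% Triton X-100 was preincubated with compounds for 15 min at room temperature. Nitrocefin was then added from an 800 uM solution, and hydrolysis was followed at 480 nm.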
AMA1 RON2 block: qHTS for Inhibitors of AMA1-RON; Towards Development of Antimalarial Drug Lead: Primary Screen. 360,000 tested, 0.2% active. AID 720542, 2013. Potency, µM (top dose mostly 58.2 µM), for inactives: at the highest dose activity change, negative = inhibition, hits mostly inhibitors. AlphaScreen AMA1-biotinylated RON2 peptide binding. Plasmodium falciparum AMA1 (3D7) - RON2 peptide interaction;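 also: 0% = vehicle wells and -100% = peptide control; nearly all actives have a fitted effect of over 45% in size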
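AMA1 (3D7) with his tag at 25 nM final met compounds first, then biotinylated RON2 peptide at 25 nM; detection used donor plus acceptor beads, 10 µg/mL apiece, read by AlphaScreen after 30 min at room temperature.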
* hit, by the source's call; ? = inconclusive; / = no result shown; [ ] = remark or other dose. Rows were chosen to be rich in hits. Some 11% of all compounds tested hit in one or more screens of this group. Calls follow the shape of the dose curve; as a rule, active = well fitted curve in the direction sought with a large enough effect; inconclusive = small, poorly fitted or top-dose-only effect, or another doubt; inactive = no such curve, though single readings can be large; an effect the other way counts as inactive or inconclusive. Unless noted, % is scaled to controls: 0 for no effect and ±100 for the full control effect; potency is read from the fitted curve at half-maximal effect.

SMILES	Pf growth 96h	AmpC inh no detg	HCV inh	Pf growth 48h	AmpC inh detg	AMA1 RON2 block
COC(=O)[C@]1(Cc2ccccc2)N[C@H](c2ccc(-c3cccc(Cl)c3)c(OC)c2)[C@@H]2C(=O)N(C)C(=O)[C@@H]21	/	/	2.2µM*	/	/	-2%
COc1ccccc1NC(=O)C1=C(C)Nc2nc(SC)nn2C1c1ccccc1Cl (stereo unspecified)	/	/	/	/	1%	/
COc1ccc2cc(CNc3ccc(C)cc3)c(=O)n(CC(=O)Nc3cccc(Cl)c3C)c2c1	/	/	/	/	10%	/
COc1ccc(C(=O)n2c(-c3ccco3)nc3ccccc32)cc1	2.1µM*	21%	-12%	82%	1%	-8%
COc1ccc(CCn2nnnc2C(C(C)C)N2CCN(c3ncccn3)CC2)cc1OC (stereo unspecified)	?	125%	?	9.3µM*	6%	-7%
Cc1cc(C)c2nc(NC(=O)c3ccc(S(=O)(=O)N4CCCC4)cc3)sc2c1	/	/	/	/	-5%	/
Cc1c(N(C)S(=O)(=O)c2cccc(C(=O)NC(C)C)c2)c(=O)n(-c2ccccc2)n1C	12µM*	8%	-7%	-69%	-14%	2%
O=C(Nc1ccc(F)cc1)Nc1ccc(N2CCCC2)c(S(=O)(=O)Nc2ccccc2Cl)c1	4.7µM*	-36%	6.3µM*	9.3µM*	-3%	1%[11.6 µM]
COCc1cc(C)nc2sc(C(=O)Nc3ccc(OC(F)(F)F)cc3)c(N)c12	/	/	/	/	0%	/
Oc1ccc(Cl)cc1CN1CCN(Cc2ccccc2)CC1	/	-12%	5%	1.5µM*	-14%	3%
CCOc1ccc(NC(=O)c2cc(C)nc3c2c(C)nn3-c2cccc(F)c2)cc1	/	/	/	/	1%	/
CCOC(=O)c1noc2ncn(CC(=O)Nc3ccc(C)c(F)c3)c(=O)c12	/	/	/	/	20%	/
COC(=O)c1ccc(CSc2nc3c(c(=O)n2-c2ccc(Br)cc2)SCC3)o1	9.3µM*	-17%	-8%	/	?	-23%
Cc1sc2ncn(CC(=O)Nc3ccc(C(C)C)cc3)c(=O)c2c1S(=O)(=O)N1CCN(c2ncccn2)CC1	/	/	/	/	-4%	/
O=C(Cc1cccc(NC(=O)C2CCCN(C(=O)CCc3ccccc3)C2)c1)Nc1cccc(C(=O)N2CCCCC2)c1 (stereo unspecified)	/	/	4.5µM*	/	/	-6%
O=C(Nc1cc(-c2ccc(F)c(F)c2)no1)c1ccccc1F	/	/	/	/	-6%	/
COc1ccc(CCNC(=O)c2ccc3c(c2)N(Cc2cccc(Cl)c2)C(=O)c2ccccc2S3=O)cc1OC (stereo unspecified)	/	/	/	/	-2%	/
CCc1ccc(NC(=O)C(Cc2ccccc2)NS(=O)(=O)c2ccc3c(c2)c(=O)n(C)c(=O)n3C)cc1 (stereo unspecified)	/	/	/	/	-4%	/
CS(=O)(=O)c1nc2ccccc2n1Cc1ccccc1	-5%	-9%	15%	-15%	2%	-1%
COc1ccc(C(C)=O)cc1COC(=O)c1ccc(N)c([N+](=O)[O-])c1	?	5%	11µM*	-14%	3%	3%
CC(C)c1ccc(/C=N/NC(=O)c2cccc(Cl)c2)cc1	?	-37%	7.1µM*	8%	0%	-7%
O=C(N/N=C/c1cn(-c2ccccc2)nc1-c1cc2ccccc2o1)c1ccncc1	-45%	34%	?	-33%	-4%	2%[11.6 µM]
O=C(CCCCCn1c(=O)[nH]c2ccccc2c1=O)NCCCN1CCN(c2ccccc2F)CC1	12%	122%	13µM*	/	1%	-3%
CCOC(=O)Cn1c(-c2ccccc2)nc2ccccc2c1=O	-5%	-4%	5%	?	?	14%
O=c1[nH]c(NC2CCCCC2)c([N+](=O)[O-])c(=O)[nH]1	2%	-13%	35%	1%	89µM*	-6%
SMILES	Pf growth 96h	AmpC inh no detg	HCV inh	Pf growth 48h	AmpC inh detg	AMA1 RON2 block
COC(=O)[C@@]1(Cc2ccc(F)cc2)[C@H]2c3cc(C(=O)N(C)C)n(Cc4ccccn4)c3C[C@H]2CN1C(=O)c1ccccc1	2.9µM*	294%	12%	3.3µM*	?	-4%
O=[N+]([O-])c1ccc(NC(c2ccccc2)c2ccc3cccnc3c2O)cc1 (stereo unspecified)	/	/	?	/	/	69%
CCCCCCCCOC(=O)C[N+](C)(C)C/C=C(/C)Cl	4.1µM*	49%	-4%	2.6µM*	6%	10%
COc1ccc(CCNC(=O)c2cc(CC(C)C)on2)cc1OC	7.4µM*	38%	-21%	/	13%	-2%
O=S(=O)(NCc1ccccc1)c1cccc(S(=O)(=O)N2CCOCC2)c1	0.059µM*	-4%	-2%	/	-1%	-19%
CCc1cc2ccccc2nc1SCC(=O)Nc1cc(OC)c(OC)cc1C(=O)O	0%	8.9µM*	0%	7%	0%	13%
CN1CCN(S(=O)(=O)c2ccc(-c3ccc(S(=O)(=O)N4CCN(C)CC4)cc3)cc2)CC1	-11%	-8%	/	12%	?	/
Cc1ccc(S(=O)(=O)CC(=O)c2ccc(C(C)(C)C)cc2)cc1	2.6µM*	-28%	7%	2.3µM*	0%	1%
O=C(CSc1nnc(NC(=O)c2ccccc2[N+](=O)[O-])s1)NCC1CCCO1 (stereo unspecified)	13µM*	-22%	0%	21%	2%	-11%
O=C(CNS(=O)(=O)c1ccc(Br)s1)Nc1ccc2c(c1)OCCO2	13µM*	-42%	-17%	?	-20%	8%
OCc1ccccc1	6µM*	/	/	5.4µM*	/	/
COCCCNC(=O)C1CCN(Cc2cc3ccccc3n2Cc2cccc(C)c2)CC1	/	/	/	/	-3%	/
COc1ccc(C(=O)CSc2n[nH]c(-c3ccco3)n2)cc1	1.2µM*	-30%	-3%	8%	-11%	54%
COc1ccccc1CNS(=O)(=O)c1cc(-c2cc(C)no2)ccc1C(C)C	-12%	-45%	?	?	2%	-11%
Cc1ccn2c(NC3CCCC3)c(-c3ccncc3)nc2c1	?	-11%	?	37%	3%	-2%
CC(C)c1nc2oc3c(NCc4cccnc4)ncnc3c2c2c1CCC2	0%	15%	7.1µM*	-5%	-18%	3%
Cc1cc(-c2ccco2)n2c(nc3ccccc32)c1C#N	69%	-25%	?	12µM*	3%	14%
CCn1cc(C(=O)N2CCN(c3ccccc3)CC2)c(=O)c2cc(S(=O)(=O)N(C)C3CCCCC3)ccc21	/	/	/	/	3%	/
